According to PubChem BioAssay (EPA / NIEHS):
Results filed as inconclusive are left out. Calls of active or inactive are those of the source. How the source made its calls: active means hit-call score of the fitted dose curve at least 0.9, where 1 is the maximum; inconclusive means response in the unintended direction; inactive means score below 0.9.

Tests used:
[1] = Tanguay_ZF_120hpf_SWIM_legacy: (Legacy) Oregon State University Tanguay Lab 120 Hour Post-fertilization zebrafish Assay for Swim Bladder Malformation (AID 2283654);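 further: swim bladder malformation in each larva scored yes or no under brightfield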
How it was run: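 Embryos lacking chorions were exposed individually and statically to test chemical from 6 to 120 hpf at 28C, with 0.64% DMSO as vehicle. At 120 hpf, swim bladder malformation was recorded as present or absent by brightfield microscopy.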

[2] = Tanguay_ZF_120hpf_NC_legacy: (Legacy) Oregon State University Tanguay Lab 120 Hour Post-fertilization zebrafish Assay for Notochord and Tail Malformation (AID 2283656)
How it was run: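 Dechorionated 5D zebrafish, 1/well from 6 hpf; static exposure to 120 hpf, 28C, sealed, dark; final DMSO 0.64% v/v. NC scored binary (present/absent); dead embryos not scored. Fit vs DMSO baseline, gain direction.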

[3] = test system: Thyroperoxidase (TPO), gene 54314; assay: CCTE_Simmons_AUR_rTPO: CCTE's Amplex UltraRed Assay for Thyroperoxidase (TPO) Inhibition, Simmons Lab (AID 2283662);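 on AC50: potency for loss of signal meaning inhibition of peroxidase activity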
How it was run: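 Rat thyroid microsomes (5 ug protein) with 25 uM Amplex UltraRed and 300 uM H2O2 in 200 mM phosphate buffer, 30 min at 37C in dark; fluorescence 544/590 nm. Eight concentrations, 5 nM–87.5 uM final, 0.5% DMSO, triplicate biological replicates.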

[4] = CCTE_Simmons_CellTiterGLO_HEK293T: Viability Assessment in CCTE's Assays for Thyroperoxidase (TPO) Inhibition, Simmons Lab (AID 2283665);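 on AC50: cells exposed to compound for 24 h before readout; actives reduce ATP signal below DMSO vehicle meaning cytotoxicity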
How it was run: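 Cytotoxicity counter-screen: human HEK293T cells in low-serum (1% FBS) medium receive test chemical, 5 nM to 87.5 uM final, for 24 h; ATP is quantified by luciferase luminescence.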

[5] = Tanguay_ZF_120hpf_TR_legacy: (Legacy) Oregon State University Tanguay Lab 120 Hour Post-fertilization zebrafish Assay for Touch Response (AID 2283667)
How it was run: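 5D WT embryos; static exposure to 120 hpf, 28C, sealed/dark; DMSO 0.64% v/v final. TR scored present/absent; dead embryos excluded. Pos ctrl 5uM trimethyltin chloride.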

[6] = Tanguay_ZF_120hpf_TRUN_legacy: (Legacy) Oregon State University Tanguay Lab 120 Hour Post-fertilization zebrafish Assay for Truncated Body (AID 2283655)
How it was run: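 Binary presence/absence of truncated body is recorded at 120 hpf by brightfield, with non-mortality endpoints skipped after death. Exposure is static from 6 hpf in sealed dark plates at 28C, using dechorionated wild-type zebrafish, 0.64% DMSO.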

In the case of `Nc1cc(Cl)cc(C(=O)O)c1Cl`, the outcome [1] is reported as “inactive”, the outcome [2] is reported as “inactive” and the AC50 [3] is reported as 24.2 µM (active). The outcome [4] was “inactive” and the outcome [5] was “inactive”.

With `CCC(C)c1ccc(O)cc1` (configuration not stated) the outcome [1] was “inactive”, the outcome [2] was “inactive” and the AC50 [3] was 2.88 µM (active). The AC50 [4] was 43.8 µM (active) and the outcome [5] was “inactive”.

In the case of `Nc1ccc(Oc2ccc(N)cc2)cc1`, the outcome [1] is reported as “inactive”, the outcome [2] is reported as “inactive” and the AC50 [3] is reported as 0.831 µM (active). For the same molecule, the outcome [4] was “inactive” and the outcome [5] was “inactive”.

For `CC(C)(C)OOC(C)(C)CCC(C)(C)OOC(C)(C)C`, the outcome [1] was “inactive”, the outcome [2] was “inactive” and the outcome [5] was “inactive”.

For `Nc1ccc(Cc2ccc(N)cc2)cc1`, the outcome [1] was “inactive”, the outcome [2] was “inactive” and the AC50 [3] was 0.0776 µM (active). For the same molecule, the outcome [4] was “inactive” and the outcome [5] was “inactive”.

For `CC(C)(OOC(C)(C)c1ccccc1)c1ccccc1`, the outcome [1] was “inactive”, the outcome [6] was “inactive” and the outcome [2] was “inactive”. The outcome [5] was “inactive”.

For `Clc1ccc(C(c2ccc(Cl)cc2)C(Cl)(Cl)Cl)cc1`, the outcome [1] was “inactive” and the outcome [2] was “inactive”.

In the case of `Oc1ccc2ccc3cccc4ccc1c2c34`, the AC50 [1] is reported as 48.3 µM (active), the AC50 [2] is reported as 11 µM (active) and the AC50 [3] is reported as 10.9 µM (active). The AC50 [4] was 10.8 µM (active) and the AC50 [5] was 44.1 µM (active).

With `OCCCl` the outcome [1] was “inactive”, the outcome [2] was “inactive” and the outcome [5] was “inactive”.

For `N#CC(Br)Br`, the outcome [1] was “inactive”, the outcome [6] was “inactive” and the outcome [2] was “inactive”. For the same molecule, the outcome [5] was “inactive”.

For `N#CC(Br)(Br)C(N)=O`, the outcome [1] was “inactive”, the outcome [6] was “inactive” and the outcome [3] was “inactive”. For the same molecule, the outcome [4] was “inactive” and the outcome [5] was “inactive”.

With `O=[N+]([O-])c1ccc(Oc2ccc(Cl)cc2Cl)cc1` the outcome [1] was “inactive”, the outcome [6] was “inactive” and the outcome [5] was “inactive”.

With `COC(=O)c1ccccc1N` the outcome [1] was “inactive”, the outcome [2] was “inactive” and the outcome [3] was “inactive”. For the same molecule, the outcome [4] was “inactive” and the outcome [5] was “inactive”.

For `CC(C)(O)c1cnn2c(-c3ccc(F)c(-c4c(F)cccc4C#N)c3)cnc2n1`, the outcome [1] was “inactive”, the outcome [6] was “inactive” and the outcome [5] was “inactive”.

In the case of `CS(=O)(=O)NC(=O)c1cc(Oc2ccc(C(F)(F)F)cc2Cl)ccc1[N+](=O)[O-]`, the outcome [1] is reported as “inactive”, the outcome [2] is reported as “inactive” and the outcome [5] is reported as “inactive”.

For `O=C(O)C1C2CCC(O2)C1C(=O)O` (configuration not stated), the outcome [1] was “inactive” and the outcome [2] was “inactive”.

With `[Cl-].[Cl-].[Hg+2]` the AC50 [1] was 1.02 µM (active), the AC50 [4] was 0.939 µM (active) and the AC50 [5] was 1.15 µM (active).

In the case of `ClCCOCCCl`, the outcome [1] is reported as “inactive”, the outcome [2] is reported as “inactive” and the outcome [5] is reported as “inactive”.

With `CCC[CH2][Sn]([Cl])([CH2]CCC)[CH2]CCC` the outcome [1] was “inactive”, the outcome [2] was “inactive” and the outcome [5] was “inactive”.

In the case of `Brc1ccc(Oc2ccccc2)cc1`, the outcome [1] is reported as “inactive”, the outcome [2] is reported as “inactive” and the outcome [5] is reported as “inactive”.

In the case of `O=C(N[C@H](c1ccccc1)[C@@H]1CN2CCC1CC2)c1c(Cl)ccc(C(F)(F)F)c1Cl`, the AC50 [5] is reported as 0.968 µM (active).

In the case of `COP(=S)(OC)SCN1C(=O)c2ccccc2C1=O`, the outcome [6] is reported as “inactive”, the outcome [2] is reported as “inactive” and the AC50 [3] is reported as 12.9 µM (active). The AC50 [4] was 43.8 µM (active) and the outcome [5] was “inactive”.

For `CCC12COCN1COC2`, the outcome [2] was “inactive” and the outcome [5] was “inactive”.

For `CCOc1cccc(C2(N3CCN(c4ccccc4)CC3)CCC(C)CC2)c1` (configuration not stated), the outcome [1] was “inactive”, the outcome [2] was “inactive” and the outcome [5] was “inactive”.

With `Cn1cc(-c2ccccc2)c(=O)c(-c2cccc(C(F)(F)F)c2)c1` the outcome [1] was “inactive”, the outcome [2] was “inactive” and the AC50 [5] was 41.1 µM (active).

In the case of `Oc1ccccc1Cl`, the outcome [1] is reported as “inactive”, the outcome [3] is reported as “inactive” and the outcome [4] is reported as “inactive”.

In the case of `[O-][Cl+]O`, the outcome [1] is reported as “inactive” and the outcome [5] is reported as “inactive”.

For `O=C1CCCO1`, the outcome [1] was “inactive” and the outcome [5] was “inactive”.

For `c1ccc(NNc2ccccc2)cc1`, the outcome [6] was “inactive”, the outcome [2] was “inactive” and the outcome [3] was “inactive”. For the same molecule, the AC50 [4] was 19.1 µM (active) and the outcome [5] was “inactive”.

For `CCNS(=O)(=O)C(F)(F)C(F)(F)C(F)(F)C(F)(F)C(F)(F)C(F)(F)C(F)(F)C(F)(F)F`, the outcome [2] was “inactive” and the AC50 [5] was 17 µM (active).

For `CC(C)(C)C(O)(CCc1ccc(Cl)cc1)Cn1cncn1` (configuration not stated), the outcome [1] was “inactive”, the outcome [2] was “inactive” and the outcome [5] was “inactive”.

With `CCCSC(=O)N(CCC)CCC` the outcome [1] was “inactive”, the outcome [2] was “inactive” and the outcome [5] was “inactive”.

In the case of `CCCCCCCCCCCCCN1CC(C)OC(C)C1` (configuration not stated), the outcome [1] is reported as “inactive” and the outcome [5] is reported as “inactive”.

For `c1ccc2c(c1)-c1cccc3cccc-2c13`, the outcome [2] was “inactive” and the outcome [5] was “inactive”.

With `O=Cc1ccco1` the outcome [2] was “inactive” and the outcome [5] was “inactive”.

With `CCCCCCCCOC(=O)c1ccc(C(=O)OCCCCCCCC)c(C(=O)OCCCCCCCC)c1` the outcome [1] was “inactive”, the outcome [2] was “inactive” and the outcome [5] was “inactive”.

In the case of `c1ccc(N=Nc2ccccc2)cc1`, the outcome [2] is reported as “inactive”.

In the case of `Cc1ccc(N=C=O)cc1N=C=O`, the outcome [6] is reported as “inactive”, the outcome [2] is reported as “inactive” and the AC50 [3] is reported as 16.9 µM (active). For the same molecule, the outcome [4] was “inactive” and the outcome [5] was “inactive”.

For `Clc1ccc(C(c2ccc(Cl)cc2)C(Cl)Cl)cc1`, the outcome [1] was “inactive”, the outcome [2] was “inactive” and the outcome [5] was “inactive”.

For `C[N+](C)(C)CC1CO1` (configuration not stated), the outcome [1] was “inactive”, the outcome [2] was “inactive” and the outcome [5] was “inactive”.

For `CCCCCOC(=O)c1ccccc1C(=O)OCCCCC`, the outcome [1] was “inactive”, the outcome [2] was “inactive” and the outcome [5] was “inactive”.

With `Clc1ccc(Cl)c(Cl)c1` the outcome [1] was “inactive”, the outcome [2] was “inactive” and the outcome [5] was “inactive”.

With `c1ccc2c(c1)oc1ccccc12` the outcome [6] was “inactive”, the outcome [2] was “inactive” and the outcome [5] was “inactive”.

With `CCCCOC(=O)c1ccccc1C(=O)OCc1ccccc1` the outcome [2] was “inactive”, the outcome [3] was “inactive” and the AC50 [4] was 8.68 µM (active). For the same molecule, the outcome [5] was “inactive”.
